# According to publication PMC7862700, “An all-to-all approach to the identification of sequence-specific readers for epigenetic DNA modifications on cytosine”:
# Experiments:
# Assay in all cases: DAPPL (digital affinity profiling via proximity ligation, sequencing); 10 mM Tris-HCl pH 7.5, 50 mM NaCl, 1 mM DTT, 4% glycerol, room temperature, 30 min; GST-TFs on glutathione beads, 16-mer random dsDNA library, 0.1% formaldehyde crosslink after washing; high values mean tight binding
# FLI1 = molecular target: T1, FLI1 (Homo sapiens, UniProt Q01543 1-452); conditions: protein: recombinant; tags: N-terminal GST; dsDNA, one strand shown
# T1 sequence: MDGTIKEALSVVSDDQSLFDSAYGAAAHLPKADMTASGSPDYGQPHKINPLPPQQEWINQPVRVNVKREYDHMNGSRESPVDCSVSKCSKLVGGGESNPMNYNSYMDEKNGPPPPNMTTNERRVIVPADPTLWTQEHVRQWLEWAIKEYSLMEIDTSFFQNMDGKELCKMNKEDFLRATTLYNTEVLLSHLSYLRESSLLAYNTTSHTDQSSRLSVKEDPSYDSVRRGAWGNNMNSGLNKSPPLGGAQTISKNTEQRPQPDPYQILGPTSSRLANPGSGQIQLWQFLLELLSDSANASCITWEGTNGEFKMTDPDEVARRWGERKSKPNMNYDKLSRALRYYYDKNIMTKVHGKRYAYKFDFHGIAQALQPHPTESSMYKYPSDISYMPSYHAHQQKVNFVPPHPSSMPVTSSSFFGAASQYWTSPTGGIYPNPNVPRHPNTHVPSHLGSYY
# In short: (§1)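 GST fusions of human transcription factors were expressed in yeast and captured with glutathione beads. Once given DNA barcodes and pooled alongside a tag-only sample, they were incubated for 30 min at room temperature with 200 nmole of a random double-stranded 16-mer DNA library in Tris/NaCl/DTT/glycerol buffer, then washed, crosslinked (0.1% formaldehyde), proximity-ligated, PCR-amplified and sequenced on an Illumina NextSeq500. The binding signal of each hexamer is its read frequency for a factor divided by its frequency for the tag-only sample.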
# ELK1 = molecular target: T2, ELK1 (Homo sapiens, UniProt P19419 1-428); conditions: protein: recombinant; tags: N-terminal GST; dsDNA, one strand shown
# T2 sequence: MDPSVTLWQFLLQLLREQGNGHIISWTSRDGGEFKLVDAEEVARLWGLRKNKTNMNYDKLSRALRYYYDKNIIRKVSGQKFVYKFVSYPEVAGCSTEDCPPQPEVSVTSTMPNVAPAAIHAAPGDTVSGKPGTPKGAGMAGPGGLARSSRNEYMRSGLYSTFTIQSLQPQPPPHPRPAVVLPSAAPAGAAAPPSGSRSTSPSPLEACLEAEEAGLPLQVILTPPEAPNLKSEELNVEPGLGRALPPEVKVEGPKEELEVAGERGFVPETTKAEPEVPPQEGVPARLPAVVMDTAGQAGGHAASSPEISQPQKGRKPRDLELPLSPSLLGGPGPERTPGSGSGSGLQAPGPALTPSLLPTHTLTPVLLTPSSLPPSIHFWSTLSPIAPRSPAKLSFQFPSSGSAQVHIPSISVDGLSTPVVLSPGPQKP
# In short: as §1
# GABPA = molecular target: T3, GABPA (Homo sapiens, UniProt Q06546 1-454); conditions: protein: recombinant; tags: N-terminal GST; dsDNA, one strand shown
# T3 sequence: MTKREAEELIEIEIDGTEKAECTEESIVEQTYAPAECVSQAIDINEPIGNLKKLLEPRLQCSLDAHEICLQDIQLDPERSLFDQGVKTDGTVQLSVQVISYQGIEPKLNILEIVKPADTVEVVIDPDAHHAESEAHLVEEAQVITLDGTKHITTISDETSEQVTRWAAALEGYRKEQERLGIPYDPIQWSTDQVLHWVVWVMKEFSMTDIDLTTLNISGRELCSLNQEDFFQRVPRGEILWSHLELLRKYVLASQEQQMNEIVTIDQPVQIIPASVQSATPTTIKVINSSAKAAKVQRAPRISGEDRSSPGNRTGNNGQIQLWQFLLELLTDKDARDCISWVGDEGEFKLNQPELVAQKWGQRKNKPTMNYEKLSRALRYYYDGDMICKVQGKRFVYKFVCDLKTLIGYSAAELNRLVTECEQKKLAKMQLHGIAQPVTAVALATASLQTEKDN
# In short: as §1
# ERG = molecular target: T4, ERG (Homo sapiens, UniProt P11308 1-479); conditions: protein: recombinant; tags: N-terminal GST; dsDNA, one strand shown
# T4 sequence: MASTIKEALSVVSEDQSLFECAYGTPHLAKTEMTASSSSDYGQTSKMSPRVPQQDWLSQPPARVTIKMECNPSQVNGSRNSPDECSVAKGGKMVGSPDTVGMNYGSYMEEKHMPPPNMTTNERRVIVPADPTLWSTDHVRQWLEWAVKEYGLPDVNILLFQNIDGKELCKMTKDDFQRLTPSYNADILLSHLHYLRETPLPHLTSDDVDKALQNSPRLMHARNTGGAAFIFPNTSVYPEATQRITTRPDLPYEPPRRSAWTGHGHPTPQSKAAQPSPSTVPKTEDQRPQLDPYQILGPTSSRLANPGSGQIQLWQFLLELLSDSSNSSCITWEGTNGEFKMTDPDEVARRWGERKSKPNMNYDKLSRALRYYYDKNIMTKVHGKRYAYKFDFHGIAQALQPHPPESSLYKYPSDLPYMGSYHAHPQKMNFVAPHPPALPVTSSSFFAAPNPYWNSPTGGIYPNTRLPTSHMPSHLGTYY
# In short: as §1
# ELF1 = ELF1 (Homo sapiens, UniProt P32519 1-619); conditions: protein: recombinant; tags: N-terminal GST; dsDNA, one strand shown
# In short: as §1
# EHF = molecular target: T5, EHF (Homo sapiens, UniProt Q9NZC4 1-300); conditions: protein: recombinant; tags: N-terminal GST; dsDNA, one strand shown
# T5 sequence: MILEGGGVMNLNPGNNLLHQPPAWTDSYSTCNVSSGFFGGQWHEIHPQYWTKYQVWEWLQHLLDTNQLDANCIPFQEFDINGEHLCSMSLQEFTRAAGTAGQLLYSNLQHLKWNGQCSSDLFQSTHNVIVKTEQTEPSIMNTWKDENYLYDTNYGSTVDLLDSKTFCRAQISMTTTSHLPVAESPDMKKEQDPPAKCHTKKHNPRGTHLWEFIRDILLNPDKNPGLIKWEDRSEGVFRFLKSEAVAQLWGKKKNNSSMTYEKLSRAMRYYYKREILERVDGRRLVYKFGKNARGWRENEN
# In short: as §1
# SPI1 = SPI1 (Homo sapiens, UniProt P17947 1-270); conditions: protein: recombinant; tags: N-terminal GST; dsDNA, one strand shown
# In short: as §1
# SPIB = SPIB (Homo sapiens, UniProt Q01892 1-262); conditions: protein: recombinant; tags: N-terminal GST; dsDNA, one strand shown
# In short: as §1
# ELK3 = molecular target: T6, ELK3 (Homo sapiens, UniProt P41970 1-407); conditions: protein: recombinant; tags: N-terminal GST; dsDNA, one strand shown
# T6 sequence: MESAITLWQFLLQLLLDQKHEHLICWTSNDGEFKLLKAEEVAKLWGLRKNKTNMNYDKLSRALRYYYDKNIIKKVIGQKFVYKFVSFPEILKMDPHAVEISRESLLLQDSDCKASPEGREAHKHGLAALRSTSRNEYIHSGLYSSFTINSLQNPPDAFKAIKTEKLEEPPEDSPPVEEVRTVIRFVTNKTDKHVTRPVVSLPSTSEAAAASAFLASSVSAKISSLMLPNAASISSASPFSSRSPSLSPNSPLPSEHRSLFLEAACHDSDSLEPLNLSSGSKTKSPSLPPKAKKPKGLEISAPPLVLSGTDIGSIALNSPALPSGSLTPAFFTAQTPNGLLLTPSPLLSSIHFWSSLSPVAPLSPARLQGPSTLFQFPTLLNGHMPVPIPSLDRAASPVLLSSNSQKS
# In short: as §1
# FEV = molecular target: T7, FEV (Homo sapiens, UniProt Q99581 1-238); conditions: protein: recombinant; tags: N-terminal GST; dsDNA, one strand shown
# T7 sequence: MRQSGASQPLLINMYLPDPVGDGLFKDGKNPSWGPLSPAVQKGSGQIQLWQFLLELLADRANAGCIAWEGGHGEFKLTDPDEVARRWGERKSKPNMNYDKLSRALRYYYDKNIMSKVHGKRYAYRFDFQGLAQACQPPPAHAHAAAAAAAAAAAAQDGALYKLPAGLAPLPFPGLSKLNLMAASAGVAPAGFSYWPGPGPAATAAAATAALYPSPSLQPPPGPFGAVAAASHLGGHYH
# In short: as §1
# ETV5 = ETV5 (Homo sapiens, UniProt P41161 1-510); conditions: protein: recombinant; tags: N-terminal GST; dsDNA, one strand shown
# In short: as §1
# HSF1 = HSF1 (Homo sapiens, UniProt Q00613 1-529); conditions: protein: recombinant; tags: N-terminal GST; chain copies: 3; dsDNA, one strand shown
# In short: as §1
# SPIC = molecular target: T8, SPIC (Homo sapiens, UniProt Q8N5J4 1-248); conditions: protein: recombinant; tags: N-terminal GST; dsDNA, one strand shown
# T8 sequence: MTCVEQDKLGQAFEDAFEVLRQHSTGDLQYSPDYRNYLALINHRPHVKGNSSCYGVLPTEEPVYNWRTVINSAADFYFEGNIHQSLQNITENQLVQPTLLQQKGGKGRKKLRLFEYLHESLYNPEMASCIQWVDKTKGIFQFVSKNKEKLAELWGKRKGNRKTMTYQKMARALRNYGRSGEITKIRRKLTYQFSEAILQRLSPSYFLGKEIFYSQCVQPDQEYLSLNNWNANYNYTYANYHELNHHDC
# In short: as §1
# ELF4 = ELF4 (Homo sapiens, UniProt Q99607 1-663); conditions: protein: recombinant; tags: N-terminal GST; dsDNA, one strand shown
# In short: as §1
# ELK4 = molecular target: T9, ELK4 (Homo sapiens, UniProt P28324-2 1-405); conditions: protein: recombinant; tags: N-terminal GST; dsDNA, one strand shown
# T9 sequence: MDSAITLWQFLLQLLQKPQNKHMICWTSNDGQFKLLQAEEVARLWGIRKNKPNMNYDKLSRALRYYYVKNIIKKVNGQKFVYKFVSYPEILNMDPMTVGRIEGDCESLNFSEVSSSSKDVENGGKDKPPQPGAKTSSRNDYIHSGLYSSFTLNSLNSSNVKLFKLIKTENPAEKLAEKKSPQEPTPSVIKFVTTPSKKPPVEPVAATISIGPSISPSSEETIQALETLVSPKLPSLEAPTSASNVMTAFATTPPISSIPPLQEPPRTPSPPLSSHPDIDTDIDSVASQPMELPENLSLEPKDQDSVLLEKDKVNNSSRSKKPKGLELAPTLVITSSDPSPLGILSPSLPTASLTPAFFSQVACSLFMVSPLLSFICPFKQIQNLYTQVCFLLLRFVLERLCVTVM
# In short: as §1
# ETV2 = molecular target: T10, ETV2 (Homo sapiens, UniProt O00321 1-342); conditions: protein: recombinant; tags: N-terminal GST; dsDNA, one strand shown
# T10 sequence: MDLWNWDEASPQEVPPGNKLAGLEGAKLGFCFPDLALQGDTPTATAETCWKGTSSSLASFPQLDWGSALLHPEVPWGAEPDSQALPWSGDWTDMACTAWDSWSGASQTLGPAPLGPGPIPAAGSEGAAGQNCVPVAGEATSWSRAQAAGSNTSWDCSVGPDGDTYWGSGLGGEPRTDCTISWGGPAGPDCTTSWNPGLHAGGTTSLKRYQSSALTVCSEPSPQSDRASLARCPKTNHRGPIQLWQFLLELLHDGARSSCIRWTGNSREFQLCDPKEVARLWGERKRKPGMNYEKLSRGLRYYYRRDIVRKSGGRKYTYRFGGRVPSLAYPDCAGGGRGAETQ
# In short: as §1
# ELF3 = molecular target: T11, ELF3 (Homo sapiens, UniProt P78545 1-371); conditions: protein: recombinant; tags: N-terminal GST; dsDNA, one strand shown
# T11 sequence: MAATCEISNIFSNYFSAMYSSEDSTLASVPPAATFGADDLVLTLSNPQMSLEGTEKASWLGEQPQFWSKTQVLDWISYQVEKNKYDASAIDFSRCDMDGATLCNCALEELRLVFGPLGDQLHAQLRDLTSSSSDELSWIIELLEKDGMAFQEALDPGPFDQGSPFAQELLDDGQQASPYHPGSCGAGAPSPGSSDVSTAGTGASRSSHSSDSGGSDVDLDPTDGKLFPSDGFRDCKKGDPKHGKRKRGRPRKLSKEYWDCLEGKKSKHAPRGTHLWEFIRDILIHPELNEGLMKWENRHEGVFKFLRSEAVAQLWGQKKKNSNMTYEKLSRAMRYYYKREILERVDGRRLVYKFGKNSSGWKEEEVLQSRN
# In short: as §1
# ETV1 = ETV1 (Homo sapiens, UniProt P50549 1-477); conditions: protein: recombinant; tags: N-terminal GST; dsDNA, one strand shown
# In short: as §1
# Chain of SPIB (Q01892 whole entry): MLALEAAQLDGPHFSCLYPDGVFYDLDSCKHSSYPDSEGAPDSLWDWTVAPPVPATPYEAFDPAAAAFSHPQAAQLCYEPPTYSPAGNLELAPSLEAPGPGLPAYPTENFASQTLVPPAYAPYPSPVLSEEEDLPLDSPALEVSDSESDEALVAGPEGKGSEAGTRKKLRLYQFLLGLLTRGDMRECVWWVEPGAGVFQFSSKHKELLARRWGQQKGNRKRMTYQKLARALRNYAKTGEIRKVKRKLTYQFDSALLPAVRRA
# Chain of ETV1 (P50549 whole entry): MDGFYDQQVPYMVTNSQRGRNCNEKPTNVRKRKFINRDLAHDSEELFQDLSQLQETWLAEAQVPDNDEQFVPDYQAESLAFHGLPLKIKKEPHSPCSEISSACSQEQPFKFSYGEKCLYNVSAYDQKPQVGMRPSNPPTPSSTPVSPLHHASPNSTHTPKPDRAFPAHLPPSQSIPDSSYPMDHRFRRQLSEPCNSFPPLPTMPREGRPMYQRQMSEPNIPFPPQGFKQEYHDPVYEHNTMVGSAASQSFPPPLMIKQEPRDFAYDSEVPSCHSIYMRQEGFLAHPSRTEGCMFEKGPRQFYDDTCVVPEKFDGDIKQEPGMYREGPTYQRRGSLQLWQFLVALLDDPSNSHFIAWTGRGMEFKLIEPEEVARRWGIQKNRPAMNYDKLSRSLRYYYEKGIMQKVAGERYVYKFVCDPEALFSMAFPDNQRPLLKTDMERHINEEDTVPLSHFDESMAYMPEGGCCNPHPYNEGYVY
# Chain of ELF1 (P32519 whole entry): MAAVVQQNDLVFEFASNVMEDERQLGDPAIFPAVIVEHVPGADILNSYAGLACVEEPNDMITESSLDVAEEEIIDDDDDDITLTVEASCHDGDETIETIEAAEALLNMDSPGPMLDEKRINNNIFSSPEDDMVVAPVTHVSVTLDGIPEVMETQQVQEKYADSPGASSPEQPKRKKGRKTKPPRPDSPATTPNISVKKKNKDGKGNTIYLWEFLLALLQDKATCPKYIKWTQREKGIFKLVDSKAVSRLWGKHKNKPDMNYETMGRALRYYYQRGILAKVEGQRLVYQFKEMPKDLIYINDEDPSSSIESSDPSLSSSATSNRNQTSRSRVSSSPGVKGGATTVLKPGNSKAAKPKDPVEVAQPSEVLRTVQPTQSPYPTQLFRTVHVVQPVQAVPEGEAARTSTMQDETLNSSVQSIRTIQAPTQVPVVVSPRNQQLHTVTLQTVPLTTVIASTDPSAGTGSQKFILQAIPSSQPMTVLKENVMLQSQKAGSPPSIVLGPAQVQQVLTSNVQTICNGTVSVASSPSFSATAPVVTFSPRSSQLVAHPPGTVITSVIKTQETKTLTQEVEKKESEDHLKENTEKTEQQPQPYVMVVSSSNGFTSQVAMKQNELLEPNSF
# Chain of ETV5 (P41161 whole entry): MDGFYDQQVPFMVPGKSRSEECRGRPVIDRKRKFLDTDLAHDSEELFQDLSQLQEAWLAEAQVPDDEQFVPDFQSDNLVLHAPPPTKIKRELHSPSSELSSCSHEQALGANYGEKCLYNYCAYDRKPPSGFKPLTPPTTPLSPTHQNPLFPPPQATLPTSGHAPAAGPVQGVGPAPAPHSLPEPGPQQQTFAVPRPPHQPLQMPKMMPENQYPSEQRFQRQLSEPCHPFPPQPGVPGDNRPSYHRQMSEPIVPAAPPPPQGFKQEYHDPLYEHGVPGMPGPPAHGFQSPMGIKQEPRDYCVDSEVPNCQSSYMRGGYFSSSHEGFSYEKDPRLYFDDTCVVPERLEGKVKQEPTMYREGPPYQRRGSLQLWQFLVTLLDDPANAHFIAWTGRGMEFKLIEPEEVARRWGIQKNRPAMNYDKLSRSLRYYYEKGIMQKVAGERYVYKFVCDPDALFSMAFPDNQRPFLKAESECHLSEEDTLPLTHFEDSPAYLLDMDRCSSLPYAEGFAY
# Chain of ELF4 (Q99607 whole entry): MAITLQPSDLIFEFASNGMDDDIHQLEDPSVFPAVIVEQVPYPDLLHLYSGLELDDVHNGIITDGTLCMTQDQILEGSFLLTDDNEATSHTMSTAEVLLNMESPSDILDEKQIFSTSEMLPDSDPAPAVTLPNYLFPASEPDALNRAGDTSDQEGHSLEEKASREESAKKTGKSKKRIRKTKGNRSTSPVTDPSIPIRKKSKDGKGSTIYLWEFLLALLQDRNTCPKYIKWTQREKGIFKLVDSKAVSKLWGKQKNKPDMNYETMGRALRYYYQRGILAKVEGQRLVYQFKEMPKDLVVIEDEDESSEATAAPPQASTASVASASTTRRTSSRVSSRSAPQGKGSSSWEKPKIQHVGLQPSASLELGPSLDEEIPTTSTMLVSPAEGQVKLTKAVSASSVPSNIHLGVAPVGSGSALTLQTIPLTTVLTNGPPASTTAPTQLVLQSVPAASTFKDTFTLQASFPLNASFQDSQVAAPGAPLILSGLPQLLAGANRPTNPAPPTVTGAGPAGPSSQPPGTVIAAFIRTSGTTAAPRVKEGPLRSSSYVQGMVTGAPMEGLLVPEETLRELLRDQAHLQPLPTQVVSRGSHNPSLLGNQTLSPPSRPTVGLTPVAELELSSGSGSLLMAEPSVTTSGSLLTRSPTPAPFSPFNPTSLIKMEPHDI
# Chain of HSF1 (Q00613 whole entry): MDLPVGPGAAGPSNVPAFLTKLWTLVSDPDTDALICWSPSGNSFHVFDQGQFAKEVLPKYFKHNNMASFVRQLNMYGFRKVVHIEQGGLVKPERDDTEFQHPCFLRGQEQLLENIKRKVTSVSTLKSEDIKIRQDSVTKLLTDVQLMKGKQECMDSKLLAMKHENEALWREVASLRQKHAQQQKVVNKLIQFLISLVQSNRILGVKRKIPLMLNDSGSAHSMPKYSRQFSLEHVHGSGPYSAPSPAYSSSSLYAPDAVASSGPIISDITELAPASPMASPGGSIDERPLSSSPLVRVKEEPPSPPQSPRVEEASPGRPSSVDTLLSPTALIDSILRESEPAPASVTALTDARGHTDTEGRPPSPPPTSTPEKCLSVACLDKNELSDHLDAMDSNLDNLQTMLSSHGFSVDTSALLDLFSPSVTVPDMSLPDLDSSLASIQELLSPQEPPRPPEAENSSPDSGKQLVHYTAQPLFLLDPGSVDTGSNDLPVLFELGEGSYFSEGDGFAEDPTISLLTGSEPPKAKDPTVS
sequence,measurement,setting,value
GAAACA,binding signal,FLI1,"1.38 fold enrichment (6-mer frequency, TF over GST control)"
same,binding signal,ELK1,"1.4 fold enrichment (6-mer frequency, TF over GST control)"
same,binding signal,GABPA,"1.22 fold enrichment (6-mer frequency, TF over GST control)"
same,binding signal,ERG,"1.32 fold enrichment (6-mer frequency, TF over GST control)"
same,binding signal,ELF1,"1.35 fold enrichment (6-mer frequency, TF over GST control)"
same,binding signal,EHF,"1.45 fold enrichment (6-mer frequency, TF over GST control)"
same,binding signal,SPI1,"1.3 fold enrichment (6-mer frequency, TF over GST control)"
same,binding signal,SPIB,"1.36 fold enrichment (6-mer frequency, TF over GST control)"
same,binding signal,ELK3,"1.38 fold enrichment (6-mer frequency, TF over GST control)"
same,binding signal,FEV,"1.33 fold enrichment (6-mer frequency, TF over GST control)"
same,binding signal,ETV5,"1.46 fold enrichment (6-mer frequency, TF over GST control)"
same,binding signal,HSF1,"1.22 fold enrichment (6-mer frequency, TF over GST control)"
same,binding signal,SPIC,"1.38 fold enrichment (6-mer frequency, TF over GST control)"
same,binding signal,ELF4,"1.3 fold enrichment (6-mer frequency, TF over GST control)"
same,binding signal,ELK4,"1.22 fold enrichment (6-mer frequency, TF over GST control)"
same,binding signal,ETV2,"1.44 fold enrichment (6-mer frequency, TF over GST control)"
same,binding signal,ELF3,"1.52 fold enrichment (6-mer frequency, TF over GST control)"
same,binding signal,ETV1,"1.26 fold enrichment (6-mer frequency, TF over GST control)"
